In the library only some 14% were active in any assay of this set; here they are far more common.
Pf growth 48h: inhibits P. falciparum growth in the first generation, 48 h | P. falciparum luciferase growth in erythrocytes, 48 h | Potency, µM (highest dose often 28.7 µM), without a hit: top-dose activity change, negative = inhibition, actives largely listed as inhibitors | 310,000 tested, 5.9% active; further: potency means the concentration at half of the fitted maximal effect
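Here the parasites carry a stable luciferase gene and grow inside erythrocytes in Albumax-based RPMI medium with compound for one erythrocytic cycle. Activity is scored as loss of luminescent signal.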
MARV entry inh: inhibitors of Marburg virus binding or cell entry. Potency, µM (doses to about 37.8 µM), for the others: at the highest dose activity change, negative = inhibition, actives largely listed as inhibitors. 300,000 tested, 1.8% active. Marburg virus pseudotyped entry inhibition, cell reporter; calls by dose curve; tested in HEK293 cells; further: potency means the concentration at half of the fitted maximal effect
HCV inh: HCV inhibition; Potency, µM (top dose mostly 41.8 µM), for inactives: at the top dose activity change, negative = inhibition, most hits filed as inhibitors; 340,000 tested, 3.4% active; AID 651820; Huh7.5.1 HCVcc-Cre infection, luciferase reporter, 44 h; further: potency means the concentration at half of the fitted maximal effect
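Luciferase read-out (15 sec integration) after a 15 min room-temperature substrate step quantifies HCVcc-Cre infection. Cells, 1,000 per well, had compound added 4 h post-plating, then virus at ~0.5 moi, and were cultured 44 h.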
HCMV antiviral: human cytomegalovirus inhibition | 410,000 tested, 4.5% active | activity change, negative = inhibition, % at 57.5 µM | AID 1259415 | HFF cells, HCMV-luciferase reporter, 72 h; stronger effect = lower value; in the data active means activity change below about -60%; inconclusive means no clear call, values can overlap the other calls; inactive means above about -39%
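HFF cells seeded 16 h at 37C, treated with compounds, infected with luciferase-reporter HCMV at MOI 1 PFU/cell; luciferase read at 72 h post infection, normalized to buffer-only and Salinomycin controls.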
Lassa entry inh: inhibitors of Lassa virus binding or cell entry; Potency, µM (highest dose often 37.9 µM), inactives show at the highest dose activity change, negative = inhibition, most hits filed as inhibitors; Lassa virus pseudotype entry inhibition, cell reporter; 300,000 tested, 1.2% active; calls by dose curve; tested in HEK293 cells; further: potency means the concentration at half of the fitted maximal effect; nearly all actives have a fitted effect of over 50% in size
Pf growth 96h: inhibits malaria parasite growth, 96 h; Potency, µM (series often up to 28.7 µM), for inactives: at the top dose activity change, negative = inhibition, usual class: inhibitors; 320,000 tested, 6.9% active; AID 504834; P. falciparum luciferase reporter growth, 96 h; further: potency means the concentration at half of the fitted maximal effect
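Delayed-death screen, second-generation endpoint: infected erythrocytes, 2% hematocrit, 0.05% parasitemia final; 96 hours at 37 C, 5% CO2; luciferase detection reagent; luminescence decrease equals reduced growth.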
An asterisk follows results filed as active; i = inactive; ? = inconclusive; / = no result given; [ ] = dose if it differs, or a comment. Unless noted, the call rests on the fitted dose curve; in most records, active means well fitted inhibition curve with a large enough effect; inconclusive means small, poorly fitted or top-dose-only effect, or another doubt; inactive means no such curve, though single readings can be large or run the other way. On the % scale 0 is the no-effect control and ±100 the full control effect.

SMILES | Pf growth 48h | MARV entry inh | HCV inh | HCMV antiviral | Lassa entry inh | Pf growth 96h
NC(=O)COc1ccc(C(=O)NCC2(N3CCOCC3)CCCCC2)cc1 | -23% | / | 7% | -14 | / | ?
COc1ccccc1C(=O)NCC1(N2CCN(C)CC2)CCCCC1 | / | ? | / | ? | 2%[46.1 µM] | /
Cc1ccc2c(c1)cc(CN(Cc1cccs1)C(=O)c1ccco1)c1nnnn12 | -2% | ? | ? | -28 | 16µM* | ?
CCO[C@@H]1OC(C(=O)N2CCCCCCC2)=C[C@H](C2CCCCC2)[C@H]1CCCO | 10µM* | / | ? | 3 | / | ?
NC(CSC1(c2ccc(F)cc2)c2ccccc2-c2ccccc21)C(=O)O (configuration not stated) | / | / | / | -68* | / | /
COc1ccc(/C(C)=N/NC2=NCCN2)cc1Cl | 4.7µM* | ? | -20% | 59 | -12%[46.1 µM] | 3.7µM*
COc1ccc(NC(=O)C(C)n2nnc3sc(-c4ccccc4)cc3c2=O)cc1Cl (configuration not stated) | / | -1%[46.1 µM] | / | 11 | 25%[46.1 µM] | /
COc1cc(-c2nnc(SCC(=O)Nc3ccc(C(=O)O)cc3)o2)cc(OC)c1OC | / | 1%[46.1 µM] | -2% | -27 | 1%[46.1 µM] | /
COc1ccc(C2CC(C(F)(F)F)n3nc(C(=O)O)c(Cl)c3N2)cc1OC (configuration not stated) | / | 8% | 24% | 2 | 16% | -14%
CCc1cccc(C)c1NC(=S)NCC1CCN(c2ccc(OC)cc2)C1 (configuration not stated) | 3.3µM* | -29%[46.1 µM] | -13% | 0 | 18% | -4%
Cc1ccc(/C=N/NC(=S)N2CCOCC2)cc1 | 2.3µM* | 3% | -2% | 99 | ? | ?
Brc1ccccc1-c1nc2c3ccccc3ncn2n1 | 332% | / | -24% | 67 | / | 294%
CCCCC[n+]1ccn(-c2nc3ccccc3nc2[N-]S(=O)(=O)c2ccccc2)c1 | -49% | -8% | -14% | 20 | -1% | -19%
COc1ncnc2c1oc1nc(CC(C)C)c3c(c12)CC(C)(C)OC3 | 2.1µM* | 15% | -6% | -30 | 16% | ?
COc1ccc(CCNC(=O)Cc2ccccc2)cc1OC | 0% | 0%[46.1 µM] | 3% | ? | -1%[46.1 µM] | 74%
COc1cccc(C2CC(C(F)(F)F)n3ncc(C(=O)NC(C)(C)C)c3N2)c1 (configuration not stated) | 4% | 8% | 7% | -15 | 9% | ?
Cc1onc(-c2c(F)cccc2Cl)c1C(=O)O/N=C(\N)c1ccc([N+](=O)[O-])o1 | 8.3µM* | -2%[46.1 µM] | ? | -62* | -1% | 12µM*
COCC(=O)c1[nH]c2ccccc2c1C | 1% | 13%[46.1 µM] | 2% | 36 | -18% | 3.7µM*
O=C(CCN1C(=O)C2C3C=CC(C4CC34)C2C1=O)OCC(=O)c1ccccc1 (configuration not stated) | -3% | 4% | 11% | -83* | 14% | ?
COc1ccc(S(=O)(=O)N2CCCCCC2)cc1NC(=O)CCc1cc(OC)c(OC)c(OC)c1 | / | / | -14% | -6 | / | /
O=C(O)c1cc(N/N=C/C(Cl)=C/c2ccccc2)ccc1Cl | i | ? | 24% | 64 | ? | i
O=C(CCC1CCCN(C(=O)COc2ccccc2)C1)N1CCN(c2ccccn2)CC1 (configuration not stated) | 10µM* | ? | -25% | -26 | -29%[46.1 µM] | 0%
CN(C(=O)c1ccc(OC2CCN(CCc3ccccc3)CC2)cc1)C1CCOC1 (configuration not stated) | -5% | ? | 2% | -25 | -7%[46.1 µM] | ?
COc1cc(NC(=O)c2cccnc2)ccc1-c1cc2ccccc2oc1=O | -5% | / | / | -24 | / | 57%
Cc1ccc(C2c3c(-c4cc(C)ccc4O)n[nH]c3C(=O)N2Cc2ccco2)cc1 (configuration not stated) | / | ? | / | -33 | ? | /
SMILES | Pf growth 48h | MARV entry inh | HCV inh | HCMV antiviral | Lassa entry inh | Pf growth 96h
CCc1cc2c(cc3c(=O)n(CC(=O)NCCc4ccc(OC)cc4OC)nc(CC)n32)s1 | / | -1%[46.1 µM] | / | -5 | / | /
CCOC(=O)C1CCN(S(=O)(=O)c2cc(Cl)c(C)cc2OC)CC1 | 7% | -3% | 20% | -30 | -14% | 1%
CC1CCCCN1S(=O)(=O)c1ccc(C(=O)Nc2sccc2C(N)=O)cc1 (configuration not stated) | 9.3µM* | / | ? | -38 | / | 9.3µM*
COc1ccccc1N1CCN(c2cc(N3CCCC3)nc(C)n2)CC1 | ? | 4% | ? | -103* | -8% | 6%
O=C(C1CCC(=O)N(C2CCCC2)C1)N1CCN(Cc2cccc(Cl)c2)CC1 (configuration not stated) | -16% | 29% | -2% | -72* | -12% | 23%
Cc1cc(C(=O)NNc2ccc(Cl)cc2)no1 | 1% | 4.5µM* | -5% | -35 | -8%[46.1 µM] | 0%
CC(=NCc1ccc(F)cc1)c1c(O)n(C)c(=O)n(C)c1=O | 5% | 0.33µM* | -13% | -25 | -5% | 18%
Cc1sc2ncn(CC(=O)NCCCC(=O)Nc3ccc(C(C)C)cc3)c(=O)c2c1C | 20% | ? | -13% | -76* | ? | -3%
Cn1ncc(C#N)c1NC(=O)c1nn2cccnc2c1Cl | 5% | 14% | 16% | -30 | 14% | 4.7µM*
CC(C)c1ccc(N(CC(=O)O)S(=O)(=O)c2cccnc2)cc1 | / | / | -3% | -12 | / | -3%
NC(c1csc(NC(=O)c2cccc(OC(F)(F)F)c2)n1)c1ccccc1Cl (configuration not stated) | / | / | / | 16 | / | /
COCCn1c(=O)[nH]c(=O)c2cc(C(=O)c3cc(Cl)ccc3O)cnc21 | 9.3µM* | -26%[46.1 µM] | 1.8µM* | / | ? | ?
COc1cc(NC(=O)c2cc(Cl)ccc2Cl)ccc1-c1cc2ccccc2oc1=O | ? | -17% | / | -30 | -17%[14.3 µM] | 12µM*
CCc1ccccc1NC(=O)CCC(=O)N1CCSc2ccccc21 | -10% | / | -12% | 24 | / | 4.1µM*
COc1ccc(/C=N/NC(=O)C(=O)/C=C2\NC3(CCCC3)Cc3ccccc32)cc1 | ? | ? | 10µM* | -11 | -23% | ?
Cc1cccc(C)c1NC(=O)COC(=O)C1Cc2ccccc2CN1C(=O)c1ccccc1 (configuration not stated) | ? | 15% | -1% | 21 | -17% | -20%
O=C(CNC(=O)c1ccccc1F)N/N=C/c1cc(Br)ccc1OC(=O)/C=C/c1ccco1 | 10µM* | ? | 6.3µM* | -83* | ? | ?
COc1cc2cc(CNc3ccc(C)cc3)c(=O)n(CC(=O)Nc3ccc(C(C)C)cc3)c2cc1OC | / | / | / | -105* | 1%[46.1 µM] | /

From PubChem
